Measurements reported in PubChem BioAssay (NCATS).
Results filed as inconclusive are left out. Where a call stands in place of a potency, no number is given. Calls of active or inactive are those of the source. Unless noted, the call rests on the fitted dose curve.

Tested on: not listed separately
Assay: qHTS for Inhibitors of the Functional Ribonucleoprotein Complex (vRNP) of Lymphocytic Choriomeningitis Arenaviruses (LCMV): Viability assay - alamar blue signal for LCMV Primary Screen (AID 1347085; calls by dose curve; tested in HEK293 reporter line; further: nearly all actives have a fitted effect of over 80% in size)
Settings: alamar blue viability counter-screen, LCMV vRNP screen cells; series mostly up to 57.5 µM
Potency means the concentration at half of the fitted maximal effect.

Structure (SMILES)	Potency
CCN(c1ccccc1)c1cc(NC)[n+](C)c(C)n1	inactive
OC[C@H]1O[C@@H](n2cnc3c2NC=NC[C@@H]3O)C[C@H]1O	inactive
Clc1ccc(-c2nc3sccn3c2C=NOCc2ccc(Cl)c(Cl)c2)cc1	inactive
OCc1ccccn1	inactive
CCCCCCCCCCCCCC(=O)OC(C)C	inactive
Cc1ccccc1C(C(=O)NC1CCCC1)N(C(=O)Cn1cnc2ccccc21)c1cccc(F)c1 (stereo unspecified)	inactive
CCOc1ccc(Cc2cc([C@@H]3O[C@H](CO)[C@@H](O)[C@H](O)[C@@H]3O)ccc2Cl)cc1	inactive
CC(C)(C)C(=O)Oc1ccc2c(c1)nc(NC(=O)c1cccc([N+](=O)[O-])c1)n2CCCO	inactive
Nc1ccccc1N	inactive
N=C1N=C(N)c2cc3ccccc3cc21	inactive
Nc1cccc(S(=O)(=O)N2CCCN(S(=O)(=O)c3ccc4c(c3)OCCO4)CC2)c1	inactive
O=C(O)CNC(=O)CNC(=O)CNC(=O)CSC(=O)c1ccccc1	inactive
COc1cc2c(cc1OC)C(=O)CC2	inactive
CS(=O)(=O)Nc1ccc([N+](=O)[O-])cc1Oc1ccccc1	inactive
OCCCc1ccccc1	inactive
CN(C)CC/C=C1/c2ccccc2COc2ccc(CC(=O)O)cc21	inactive
COc1ccccc1O	inactive
Nc1ccc(S(=O)(=O)Nc2ccccc2)cc1	inactive
Cn1cncc1[C@@](N)(c1ccc(Cl)cc1)c1ccc2c(c1)c(-c1cccc(Cl)c1)cc(=O)n2C	2430 nM (active)
NC(=O)Nc1cc(-c2cccc(F)c2)sc1C(=O)N[C@H]1CCCNC1	1530 nM (active)
O=C1C(CCC(O)c2ccc(F)cc2)C(c2ccc(O)cc2)N1c1ccc(F)cc1 (stereo unspecified)	inactive
COc1nc(C)cnc1NS(=O)(=O)c1cccnc1-c1ccc(-c2nnco2)cc1	inactive

Target: Nucleoprotein (Lymphocytic choriomeningitis virus (strain Armstrong)) (UniProt P09992)
Sequence (P09992 whole entry, looked up): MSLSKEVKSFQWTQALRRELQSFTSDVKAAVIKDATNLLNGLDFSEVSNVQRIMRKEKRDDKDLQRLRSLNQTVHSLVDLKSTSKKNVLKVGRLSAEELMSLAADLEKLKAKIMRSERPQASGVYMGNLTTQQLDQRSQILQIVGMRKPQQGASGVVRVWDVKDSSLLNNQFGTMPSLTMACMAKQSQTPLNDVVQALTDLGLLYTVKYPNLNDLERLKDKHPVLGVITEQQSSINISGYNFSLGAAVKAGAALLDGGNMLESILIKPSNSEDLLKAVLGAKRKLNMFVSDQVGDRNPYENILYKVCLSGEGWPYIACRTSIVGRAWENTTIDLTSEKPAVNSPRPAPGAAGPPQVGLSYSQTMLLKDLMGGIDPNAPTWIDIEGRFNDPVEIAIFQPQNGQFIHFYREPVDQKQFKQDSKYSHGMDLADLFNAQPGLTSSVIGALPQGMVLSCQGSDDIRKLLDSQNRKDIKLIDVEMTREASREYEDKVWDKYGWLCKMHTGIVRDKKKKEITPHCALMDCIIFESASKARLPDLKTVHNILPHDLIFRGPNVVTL
Assay: qHTS for Inhibitors of the Functional Ribonucleoprotein Complex (vRNP) of Lymphocytic Choriomeningitis Arenaviruses (LCMV): LCMV Primary Screen - GLuc reporter signal (AID 1347086); further: nearly all actives have a fitted effect of over 70% in size
Settings: LCMV minigenome vRNP cell assay, Gaussia luciferase reporter; series mostly up to 57.5 µM

Structure (SMILES)	Potency
C[C@@H](N)C1CCC(C(=O)Nc2ccncc2)CC1 (stereo partly specified)	9680 nM (active)
C=CCn1c(=O)c2cnc(Nc3ccc(N4CCN(C)CC4)cc3)nc2n1-c1cccc(C(C)(C)O)n1	968 nM (active)
C[C@@H](O[C@H]1OCCN(Cc2n[nH]c(=O)[nH]2)[C@@H]1c1ccc(F)cc1)c1cc(C(F)(F)F)cc(C(F)(F)F)c1	inactive
CCn1cc(C(=O)O)c(=O)c2cc3c(cc21)OCO3	inactive
COc1ccc2c(c1)CC[C@H]1[C@@H]2CC[C@]2(C)[C@@H](NCCCCCCN3C(=O)C=CC3=O)CC[C@H]12	inactive
NCCO	inactive
CCCCCN(CCC12CC3CC(CC(C3)C1)C2)C(=O)NCCCc1ccncc1	inactive
N[C@H]1C(O)O[C@H](CO)[C@@H](O)[C@@H]1O (stereo partly specified)	inactive
O=C(NO)c1ccccc1	inactive
Cc1[nH]nc2ccc(-c3cncc(OC[C@@H](N)Cc4ccccc4)c3)cc12	273 nM (active)
Cc1cn(-c2cc(NC(=O)c3ccc(C)c(Nc4nccc(-c5cccnc5)n4)c3)cc(C(F)(F)F)c2)cn1	inactive
O=C(O)c1ccc2cc(-c3ccc(O)c(C45CC6CC(CC(C6)C4)C5)c3)ccc2c1	inactive
Clc1ccccc1CN1CCc2sccc2C1	inactive
NC(=O)c1ccc(I)c([N+](=O)[O-])c1	inactive
C[N+]1(C)C2CC(OC(=O)[C@H](CO)c3ccccc3)CC1C1OC12 (stereo partly specified)	inactive
O=[N+]([O-])c1cccc(S(=O)(=O)NCCNS(=O)(=O)c2cccc([N+](=O)[O-])c2)c1	inactive
N#C/C(=C1\SCC(c2ccccc2Cl)S1)n1ccnc1 (stereo unspecified)	inactive
CCN(c1ccccc1)c1cc(NC)[n+](C)c(C)n1	inactive
OC[C@H]1O[C@@H](n2cnc3c2NC=NC[C@@H]3O)C[C@H]1O	inactive
Clc1ccc(-c2nc3sccn3c2C=NOCc2ccc(Cl)c(Cl)c2)cc1	inactive

Structure (SMILES)	Potency
OCc1ccccn1	inactive
CCCCCCCCCCCCCC(=O)OC(C)C	inactive
Cc1ccccc1C(C(=O)NC1CCCC1)N(C(=O)Cn1cnc2ccccc21)c1cccc(F)c1 (stereo unspecified)	inactive
CCOc1ccc(Cc2cc([C@@H]3O[C@H](CO)[C@@H](O)[C@H](O)[C@@H]3O)ccc2Cl)cc1	inactive
CC(C)(C)C(=O)Oc1ccc2c(c1)nc(NC(=O)c1cccc([N+](=O)[O-])c1)n2CCCO	inactive
Nc1ccccc1N	inactive
N=C1N=C(N)c2cc3ccccc3cc21	inactive
Nc1cccc(S(=O)(=O)N2CCCN(S(=O)(=O)c3ccc4c(c3)OCCO4)CC2)c1	inactive
O=C(O)CNC(=O)CNC(=O)CNC(=O)CSC(=O)c1ccccc1	inactive
COc1cc2c(cc1OC)C(=O)CC2	inactive
CS(=O)(=O)Nc1ccc([N+](=O)[O-])cc1Oc1ccccc1	inactive
OCCCc1ccccc1	inactive
CN(C)CC/C=C1/c2ccccc2COc2ccc(CC(=O)O)cc21	inactive
COc1ccccc1O	inactive
Nc1ccc(S(=O)(=O)Nc2ccccc2)cc1	inactive
Cn1cncc1[C@@](N)(c1ccc(Cl)cc1)c1ccc2c(c1)c(-c1cccc(Cl)c1)cc(=O)n2C	1370 nM (active)
NC(=O)Nc1cc(-c2cccc(F)c2)sc1C(=O)N[C@H]1CCCNC1	3430 nM (active)
O=C1C(CCC(O)c2ccc(F)cc2)C(c2ccc(O)cc2)N1c1ccc(F)cc1 (stereo unspecified)	inactive
COc1nc(C)cnc1NS(=O)(=O)c1cccnc1-c1ccc(-c2nnco2)cc1	inactive
